# Assay results as given in ChEMBL document CHEMBL4513216, “Probing the Open Global Health Chemical Diversity Library for Multistage-Active Starting Points for Next-Generation Antimalarials” (ACS Infect Dis, 2020).
# Hit rate of the full screen: of about 68,000 compounds, about 2,700 (4%) showed an effect of 50% or more. What follows is part of a selection rich in strong results, with near analogues and random picks from the rest.
# System: Plasmodium berghei
# Assay: Screen against P. berghei liver stage (PbLuc), transformed with Luciferase, at 2uM
# Assay type: functional, HepG2
# Settings: tested at 2 uM
row,Compound,INHIBITION [%]
1,c1cnn(CC2CCCN2c2ncnc3ccsc23)c1 (configuration not stated),-16.42
2,Cc1cnn(C2CN(CCOc3ccc(C#N)cc3)C2)c1,-22.06
3,COC(=O)C(CCSC)NC(=O)Cc1c(C)nn(-c2ccccc2)c1C (configuration not stated),-60.22
4,Cc1n[nH]c2c1C(c1ccc(Cl)cc1)SCC(=O)N2 (configuration not stated),47.85
5,c1ccc(CO[C@H]2CC[C@H]3[C@H]2OCCN3CCN2CCCCC2)nc1,27.42
6,Cc1ccc(C(C)NCc2cn(CCC(N)=O)c3ccccc23)cc1C (configuration not stated),61.63
7,Cc1ccc2nnc(C(=O)NCCCn3cccn3)nc2c1,-41.49
8,CC(=O)N1CCCN(C(C(=O)O)c2cccc(C)c2C)CC1 (configuration not stated),-17.37
9,CCc1ccc(C2CCCCCN2C(=O)CNC(=O)C2CC2)o1 (configuration not stated),-1.21
10,Cc1ccc(CNC(C)c2cc(F)ccc2N2CCN(C)CC2)o1 (configuration not stated),60.84
11,COCCNC(=O)[C@@]12CCO[C@@H]1CCN(Cc1cc(C)on1)C2,10.43
12,Cc1nn2cnnc2c(C)c1CCC(=O)Nc1nc2c(s1)CCC2,-4.37
13,O=C(CCN1CCCCC1)N1CCC(Cc2ccc(CO)cc2)C1 (configuration not stated),50.61
14,CCc1ccc(CC)c(NCc2cnc(N3CCOCC3)nc2)c1,-64.63
15,CC(C)C1CN(C(=O)c2ccsc2)CCS1 (configuration not stated),-9.94
16,Cc1cccc(NC(=O)C2CCCN2C(=O)c2ccco2)c1C (configuration not stated),58.53
17,CN(C)S(=O)(=O)N1CCCC(c2ccncn2)C1 (configuration not stated),31.98
18,CCn1nc(C)c(S(=O)(=O)Nc2cccc(C(=O)O)c2C)c1C,-4.15
19,CC(C)(C#N)CCCS(=O)(=O)c1nccn1-c1cccc(F)c1,19.33
20,CN(C)C(=O)N1CCn2c(Cn3cccn3)cnc2C1,25.4
21,Cc1ccccc1C(NC(=O)CCCS(C)(=O)=O)C(C)(C)C (configuration not stated),33.22
22,CC(=O)N1CCC(CCNC(C)c2cc(C)cc(C)c2)CC1 (configuration not stated),8.03
23,COCCN1CCC2(COCc3c(C)nc(N(C)C)nc32)C1 (configuration not stated),54.62
24,O=S(=O)(c1ccc(-c2nc3c([nH]2)CCNC3)cc1)N1CCCC1,52.3
25,COc1cccc2c1ccn2CCNC(C)=O,-7.17

row,Compound,INHIBITION [%]
1,CNS(=O)(=O)c1csc(C(=O)N(C)Cc2sccc2C)c1,46.97
2,CCN(CC)S(=O)(=O)CC(=O)N1CCc2ccc(C)cc21,-13.17
3,COc1ccc2c(c1)C1(CCNCC1)CC2NC1CC1 (configuration not stated),0
4,O=C1C[C@@H]2CC[C@H](CN1)N2C(=O)CCCc1ccc(Cl)cc1,-29.06
5,CCCN1C[C@@H]2CC[C@H]1CN(Cc1ccc(-n3cccn3)cc1)C2,47.25
6,NC(=O)c1ccc(CN2CCCC(N3CCCC3)C2)cc1 (configuration not stated),58.65
7,COc1ccc(C)cc1CN(CC(N)=O)C(C)C,11.51
8,CC(Cn1ccnc1)NCc1csc2c1CCCC2 (configuration not stated),66.4
9,O=C(c1ccc2c(c1)COC2)N1CCCC(n2cncn2)C1 (configuration not stated),-45.72
10,CC(C)c1cc(=O)[nH]c(-n2nc(C3CC3)cc2N)n1,16.98
11,Cc1cc(C(=O)N2CCN(c3nc4c(C)cccc4s3)CC2)no1,7.72
12,NC(=O)C1CN(C(=O)Nc2ccc(SC(F)(F)F)cc2)CCO1 (configuration not stated),-31.17
13,OCC(CO)N1CCC(c2nnc(Cn3ccnc3)n2C2CC2)CC1,32.26
14,N#Cc1ccc(F)c(CNc2ccc(F)cc2OCCO)c1,-17.04
15,COC(=O)c1cc(C(=O)N2CCC(C)CC2)n(-c2ccccc2)n1,35.23
16,Cc1nn(C)c(N(C)C)c1CNCCC(=O)NC1CCCC1,41.76
17,CS(=O)(=O)N1CC2(CCCN(CC3CC3)C2)Cc2ccccc21 (configuration not stated),34.09
18,COCCN(CCOC)C(=O)NC1CCCCC1,-20.08
19,CN(C)CCn1c([C@@H]2CCCO2)cc2cccnc21,47.82
20,NC1(C(=O)N2CCC(c3cc(-c4ccccc4Cl)n[nH]3)CC2)CCC1,54.07
21,Cc1n[nH]c(C)c1C1CCCN1C(=O)c1cc(Br)c[nH]1 (configuration not stated),56.21
22,Cc1sc2nc(CCN)nc(N3CCS(=O)(=O)CC3)c2c1C,60.04
23,NC(=O)CC1CC2(CCNCC2)c2cc(F)ccc21 (configuration not stated),-8.62
24,O=C(CCCc1nc(-c2ccccc2)no1)N1CCN(CCO)CC1,41.76
25,CN(CC(N)=O)S(=O)(=O)c1ccc(F)cc1F,0.44

row,Compound,INHIBITION [%]
1,O=C(C1CCCO1)N1CCC2(CC1)COCCN(Cc1cccnc1)C2 (configuration not stated),55.49
2,COCCNC(=O)C1CN(Cc2csc(C)n2)Cc2ccnn2C1 (configuration not stated),47.54
3,CCN(CC)c1ncc(Cl)c(C(=O)NC2CCc3nccn3C2)n1 (configuration not stated),59.56
4,Cc1cc(CNCC2CNc3ccnn3C2)no1 (configuration not stated),-10
5,CC(O)CCn1ccc2[nH]c(=O)c(C#N)cc2c1=O (configuration not stated),44.41
6,O=C(c1ccco1)N1CC2(CCNCC2)c2cc(Cl)ccc21,34.18
7,Cc1nnc(N2CC[C@H]3C[C@H](C(=O)N(C)C)O[C@@H]3C2)s1,4.42
8,CC(c1ccc(F)c(F)c1)N1CCN(Cc2nccn2C)CC1 (configuration not stated),62.13
9,O=C(c1ccc(F)c(F)c1)N1C[C@H]2CNC[C@H]2C1,-9.69
10,Cc1ccc(NC(=O)NCCCc2n[nH]c(N)c2C#N)cc1,33.01
11,CCC[C@H]1CN(C(=O)CCn2ccccc2=O)C[C@@H]1NS(C)(=O)=O,25.9
12,Cc1noc(C)c1C(=O)N1CCCC1(C)C(=O)NC1CCCC1 (configuration not stated),11.32
13,Cc1ccc(CN2Cc3c(C(=O)N(C)C)nn(C)c3C2)s1,-35.2
14,CC(C)(C)Oc1ccc(NCC(=O)NCc2ccco2)cc1,-62.92
15,O=C(CCn1cncn1)Nc1ccc(F)cc1OCC1CC1,14.47
16,N#Cc1ccccc1CNC(C(=O)N1CCOCC1)c1ccccc1 (configuration not stated),-13.11
17,COc1cc(C)c(CN2CCc3nc4ccsc4c(=O)n3CC2)cc1C,36.56
18,Cc1nc(CN2CCOCC23CCN(c2ccc(C#N)cc2)CC3)cs1,-30.38
19,CC1(C)CC1(C(=O)N1CC(c2cccnc2)C1)c1ccc(F)cc1 (configuration not stated),41.05
20,COc1cc(NCCNC(=O)c2ccc3[nH]ccc3c2)cc(OC)c1,57.75
21,OCC1(Cc2cccc(Cl)c2)CCCN(c2ncccn2)C1 (configuration not stated),-16.17
22,CC(C)n1nc(CN2CCOCC2)c2c1CN(C(=O)c1ccno1)C2,29.3
23,Cc1cc(C)n(Cc2cc(C(=O)N3CCCC3c3ccccn3)n[nH]2)n1 (configuration not stated),-15.08
24,O=c1c2cccc(C(F)(F)F)c2ncn1CCN1CCNCC1,50.61
25,CNS(=O)(=O)c1ccc(CNC(=O)NCC2CCCO2)cc1 (configuration not stated),39.32

row,Compound,INHIBITION [%]
1,CN(Cc1ccccc1)C(=O)Cn1nc(N2CCSCC2)ccc1=O,22.88
2,O=c1[nH]c(N2CCCCC2)nc2c1CCN(Cc1cccnc1)C2,43.23
3,O=C1CCCN1CCCC(=O)N1CCCC(Cc2cccnc2)C1 (configuration not stated),-11.81
4,Cc1nc2c(c(NC3CC3)n1)CCN(C(=O)CCO)CC2,-10.44
5,O=C1COC2(CCN(Cc3cccs3)CC2)CN1c1cncnc1,25.58
6,CCOc1cc(C(=O)NS(=O)(=O)c2cccc(C#N)c2)ccc1OC,64.16
7,CC(C)N(C)[C@@H]1CCN(c2ncccn2)[C@H]1Cc1ccncc1,11.9
8,CC(=O)N1CCC(NC(C)c2cnn(-c3ccc(F)cc3F)c2C)CC1 (configuration not stated),79.21
9,CC(NCc1nnc2n1CCCC2)c1nc(-c2cccs2)no1 (configuration not stated),26.14
10,CNC(=O)CN1CCOCC2(C1)CN(C(=O)C(C)C)CCO2 (configuration not stated),-6.94
11,CCn1cc(CNC(=O)c2nn(CC)cc2Br)cn1,-26.13
12,Cn1c(=O)oc2cc(Nc3nccnc3C#N)ccc21,9.42
13,CCOCCNC(=O)c1ccc(OC)cc1I,30.48
14,Cc1ccc(-n2ccnc2)c(C(=O)NCCCN(C)C)c1,20.21
15,COCCN(Cc1nc2c(cnn2C)c(=O)[nH]1)C(C)COC (configuration not stated),20.57
16,Cc1nc(-c2ccccc2)nc2c1CCN(Cc1nccn1C)CC2,3.18
17,CC1(NC(=O)CC2CCc3ccccc32)CCOCC1 (configuration not stated),60.15
18,Cc1cc(C(F)(F)F)nc(CNC(=O)CCC2CCCN(C)C2)n1 (configuration not stated),-28.09
19,CC1CN(Cc2nnsc2Cl)CCN1c1nccs1 (configuration not stated),24.82
20,O=C(O)c1cccnc1N1CCN(Cc2ccc(F)cc2)C(CCO)C1 (configuration not stated),78.43
21,O=C(CCc1ccc2c(c1)OCO2)N1CCCC(n2cccn2)C1 (configuration not stated),-29.38
22,COc1cccc(C2(C(=O)NC3CCc4nccn4C3)CCCC2)c1 (configuration not stated),-5.74
